Consider eight compounds from PubChem BioAssay (Tox21).

Test [1] is described as follows: qHTS assay to identify small molecule antagonists of the estrogen related receptor (ERR) signaling pathway from Tox21 library - cell viability counter screen (AID 1224834). Further: nearly all actives have a fitted effect of over 30% in size. Further: potency means the concentration at half of the fitted maximal effect. In short, it runs like this: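 Seeded ERR cells were rested 6 h at 37 C/5% CO2 before compounds, positive and negative controls or DMSO were added. Incubation continued for 17.5 h, and viability was then quantified by CellTiter-Fluor fluorescence.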
For orientation: In qHTS, concentration-response curves come from the screen itself.

For test [2], the target named is Luciferin 4-monooxygenase (Photinus pyralis) (UniProt P08659). Kind of test: qHTS assay to identify small molecule inhibitors of firefly luciferase (AID 1224835). Further: nearly all actives have a fitted effect of over 25% in size. Further: potency means the concentration at half of the fitted maximal effect. In short, it runs like this: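 Inhibition of purified Photinus luciferase is measured by luminescence. Substrate levels (D-luciferin, ATP) sit at their KM values. Each compound is tested in a concentration series.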
Chain of Luciferin 4-monooxygenase (Photinus pyralis) (P08659 whole entry, looked up): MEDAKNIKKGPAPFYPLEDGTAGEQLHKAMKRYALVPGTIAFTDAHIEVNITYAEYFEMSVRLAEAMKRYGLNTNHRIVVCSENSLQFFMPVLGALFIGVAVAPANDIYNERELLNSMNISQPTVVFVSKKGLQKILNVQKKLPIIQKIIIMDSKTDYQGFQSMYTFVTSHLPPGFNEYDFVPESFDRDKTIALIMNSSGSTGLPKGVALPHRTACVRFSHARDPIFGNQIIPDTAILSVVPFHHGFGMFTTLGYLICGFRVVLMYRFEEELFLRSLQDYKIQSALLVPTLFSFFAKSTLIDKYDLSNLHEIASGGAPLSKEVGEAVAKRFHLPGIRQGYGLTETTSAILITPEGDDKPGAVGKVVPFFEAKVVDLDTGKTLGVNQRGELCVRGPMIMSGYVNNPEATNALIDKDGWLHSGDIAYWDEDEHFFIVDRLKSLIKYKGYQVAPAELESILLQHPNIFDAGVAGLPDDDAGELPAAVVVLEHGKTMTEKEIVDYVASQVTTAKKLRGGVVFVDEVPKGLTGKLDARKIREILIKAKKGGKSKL

A short description of test [3]: qHTS assay to identify small molecule agonists of the constitutive androstane receptor (CAR) signaling pathway - cell viability counter screen (AID 1224836). Further: nearly all actives have a fitted effect of over 45% in size. Further: potency means the concentration at half of the fitted maximal effect. In short, it runs like this: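 Fluorescence from CellTiter-Fluor indicates live cells after 23 h exposure. The human hepatoma line expresses hCAR and a CYP2B6-2.2kb reporter. Incubation medium contains 0.75 uM PK11195 (final).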

Test [4] concerns the target Nuclear receptor subfamily 1 group I member 3 (Homo sapiens) (UniProt Q14994). Nature of the test: qHTS assay to identify small molecule antagonists of the constitutive androstane receptor (CAR) signaling pathway (AID 1224838).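 Further: HepG2 cells stably expressing hCAR with CYP2B6 luciferase reporter stimulated by CITCO; nearly all actives have a fitted effect of over 40% in size.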 Further: potency means the concentration at half of the fitted maximal effect. In short, it runs like this: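 Human hepatoma HepG2 cells expressing hCAR and a CYP2B6 promoter (2.2 kb) luciferase construct; compound titration (15 points) with 50 nM CITCO final, 24 h at 37 C/5% CO2; luminescence via ONE-Glo after 30 min at room temperature.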

Test [5] shares this target. Kind of test: qHTS assay to identify small molecule agonists of the constitutive androstane receptor (CAR) signaling pathway (AID 1224839).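 Further: HepG2 cells stably carrying human CAR and a CYP2B6 luciferase reporter; nearly all actives have a fitted effect of over 15% in size.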 In short, it runs like this: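 Stable hCAR/CYP2B6-2.2kb HepG2 line in DMEM with 10% FBS; compounds (15 concentrations) and 0.75 uM PK11195 final, 24 h at 37 C/5% CO2, then ONE-Glo luminescence after 30 min.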
Test [6] can be described thus: qHTS assay to identify small molecule antagonists of the estrogen related receptor signaling pathway with the pleiotropic PPARgamma coactivator (PGC) from Tox21 10K library - cell viability counter screen (AID 1224840; active means well fitted cell-killing curve with a large enough effect in the repeat runs, not every such curve was filed as active; further: nearly all actives have a fitted effect of over 40% in size; further: potency means the concentration at half of the fitted maximal effect). The gist of the method:
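Seeded PGC/ERR cells (2,000/well, 6 h, 37 C/5% CO2) get compound by pin tool; 17.5 h incubation at 37 C; CellTiter-Fluor added, 30 min, fluorescence measured.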

A short description of test [7]: qHTS assay to identify small molecule antagonists of the estrogen related receptor signaling pathway with the pleiotropic PPARgamma coactivator (PGC) from Tox21 10K library (AID 1224841; call rule not given here; further: actives are mostly falling curves and most rising ones were filed inactive; nearly all actives have a fitted effect of over 50% in size). In short, it runs like this: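 Test chemicals dissolved in DMSO were applied to pre-incubated (6 h) PGC/ERR cells at 2,000 cells/well for an 18 h, 37 C treatment; reporter luminescence was then read using One-Glo.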

Test [8] is described as follows: qHTS assay to identify small molecule agonists of the estrogen related receptor signaling pathway with the pleiotropic PPARgamma coactivator (PGC) from Tox21 10K library (AID 1224842). Further: nearly all actives have a fitted effect of over 15% in size. Further: potency means the concentration at half of the fitted maximal effect. In short, it runs like this: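 Luminescence from One-Glo (30 min, room temperature) measured after PGC/ERR cells had 18 h at 37 C with pinned compound (23 nL in DMSO). Cells had been seeded at 2,000 per well and pre-incubated 6 h.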

Test [9] deals with Thyrotropin receptor (Homo sapiens) (UniProt P16473). Kind of test: qHTS assay to identify small molecule agonists of the thyroid stimulating hormone receptor (TSHR) signaling pathway (AID 1224843; calls by dose curve; further: nearly all actives have a fitted effect of over 45% in size; further: potency means the concentration at half of the fitted maximal effect). The gist of the method: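 Agonist activity read as cAMP rise via d2/cryptate HTRF competition, 1 h room-temperature detection, in HEK293 cells expressing TSHR. Fifteen-point titrations, each run in triplicate, with a 30 min room-temperature incubation beforehand.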
Chain of Thyrotropin receptor (Homo sapiens) (P16473 whole entry, looked up): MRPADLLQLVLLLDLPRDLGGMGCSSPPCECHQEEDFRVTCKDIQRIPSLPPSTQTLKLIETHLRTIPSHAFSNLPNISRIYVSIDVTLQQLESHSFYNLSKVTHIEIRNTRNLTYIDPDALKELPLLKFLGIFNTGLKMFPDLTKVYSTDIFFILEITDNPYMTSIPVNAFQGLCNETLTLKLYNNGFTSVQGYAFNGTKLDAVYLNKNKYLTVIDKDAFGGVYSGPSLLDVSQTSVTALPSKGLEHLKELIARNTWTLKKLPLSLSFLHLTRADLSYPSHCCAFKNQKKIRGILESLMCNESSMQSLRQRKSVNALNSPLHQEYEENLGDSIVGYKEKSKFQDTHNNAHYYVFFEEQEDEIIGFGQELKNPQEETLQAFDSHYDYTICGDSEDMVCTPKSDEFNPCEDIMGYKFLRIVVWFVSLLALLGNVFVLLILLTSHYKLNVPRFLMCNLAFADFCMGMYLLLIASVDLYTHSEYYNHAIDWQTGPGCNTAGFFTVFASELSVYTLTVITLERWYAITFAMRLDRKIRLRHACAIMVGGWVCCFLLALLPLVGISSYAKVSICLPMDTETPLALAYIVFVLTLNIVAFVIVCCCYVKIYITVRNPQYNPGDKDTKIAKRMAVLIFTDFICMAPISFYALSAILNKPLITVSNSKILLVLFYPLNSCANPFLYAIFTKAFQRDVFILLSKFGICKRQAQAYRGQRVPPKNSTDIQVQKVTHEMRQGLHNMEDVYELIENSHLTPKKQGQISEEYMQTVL

The nature of test [10]: qHTS assay to identify small molecule agonists of the hypoxia (HIF-1) signaling pathway - cell viability counter screen (AID 1224844; calls by dose curve; further: nearly all actives have a fitted effect of over 50% in size; further: potency means the concentration at half of the fitted maximal effect). In short, it runs like this:
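HRE-bla ME-180; 0.5% dFBS; cpd 17 h, 37C, 5% CO2; CellTiter-Glo lum., 30 min RT, post-FRET read, same wells.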

Test [11] in a line: qHTS assay to identify small molecule agonists of H2AX (AID 1224845; active means well fitted activation curve with a large enough effect in the signal ratio in the repeat runs, not every such curve was filed as active; the % refers to the signal ratio). The gist of the method: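 Phospho-H2AX Ser139 measured by HTRF (ex 320 nm; em 665 and 620 nm) after 24 hr antibody incubation. Compounds, 15 concentrations, 0.76% DMSO, were applied to CHO-K1 cells for 3hr at 37C before lysis.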
Test [12] can be described thus: qHTS assay to identify small molecule agonists of the hypoxia (HIF-1) signaling pathway (AID 1224846; active means well fitted activation curve with a large enough effect in the signal ratio in the repeat runs, not every such curve was filed as active; the % refers to the signal ratio). The gist of the method: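 Reporter induction in HRE-bla ME-180 cells is taken as agonism: cells sit 5 hrs after plating, receive compounds or DMSO only, incubate 17 hrs at 37C under 5% CO2, and are loaded with CCF4-AM for beta-lactamase FRET measurement.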
A short description of test [13]: qHTS assay to identify small molecule agonists of H2AX - cell viability counter screen (AID 1224847; calls by dose curve; further: top concentration of the series differs between compounds; nearly all actives have a fitted effect of over 30% in size). The gist of the method:
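Viability of CHO-K1 (wild type) cells after 3 hr compound exposure was measured by CellTiter-Glo luminescence.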

The nature of test [14]: qHTS assay to identify small molecule antagonists of the estrogen related receptor (ERR) signaling pathway from Tox21 library (AID 1224848). Further: nearly all actives have a fitted effect of over 50% in size. In short, it runs like this:
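Luciferase luminescence (ONE-Glo, 30 min room temperature) was the read-out. Cells of the NTP-supplied ERR line, 2,000 per well, were given 6 h at 37 C before compound addition in DMSO and 18 h exposure at 37 C.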

Test [15] can be described thus: qHTS assay to identify small molecule agonists of the estrogen related receptor (ERR) signaling pathway from Tox21 library (AID 1224849; calls by dose curve; further: nearly all actives have a fitted effect of over 15% in size). Particulars: ERR reporter cell line, ONE-Glo luciferase, 18 h. The gist of the method: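 Tox21 compounds tested for ERR agonism in an NTP reporter cell line: 18 h treatment at 37 C, then ONE-Glo luminescence.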
Test [16] is described as follows: qHTS RealTime-Glo MT Cell Viability Assay in HepG2 cells - 24 hour (AID 1224867). Further: nearly all actives have a fitted effect of over 50% in size. The gist of the method: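 Tox21 10K library screened in qHTS format on HepG2 cells carrying RealTime-Glo reagents. Compounds were added after a 5 h preincubation, and the luminescent signal from continuous culture was measured repeatedly during 40 h treatment.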
Test [17] is described as follows: qHTS RealTime-Glo MT Cell Viability Assay in HEK293 cells - 32 hour (AID 1224868). Further: nearly all actives have a fitted effect of over 50% in size. Further: potency means the concentration at half of the fitted maximal effect. In short, it runs like this: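 Luminescence generated by NanoLuc from substrate produced by living HEK293 cells served as the viability signal. Each value reflects the reading at its stated time point during continuous 40 h compound exposure at 37 C.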
Test [18] can be described thus: qHTS assay to identify small molecule antagonists of the constitutive androstane receptor (CAR) signaling pathway - cell viability counter screen (AID 1224837). Further: nearly all actives have a fitted effect of over 45% in size. In short, it runs like this:
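To flag cytotoxic false antagonists, HepG2 hCAR/CYP2B6-2.2kb cells were treated 23 hr with 15-concentration compound series and 50 nM CITCO at 37 C/5% CO2; CellTiter-Fluor fluorescence was the measured end point.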

Test [19] in a line: A CellTox Green Cytotoxicity Assay to monitor cytotoxicity in HEK293 cells - 0 hour (AID 1224869). Further: nearly all actives have a fitted effect of over 50% in size. The gist of the method:
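Tox21 screen in HEK293: membrane-impermeant cyanine dye fluoresces on binding dead-cell DNA; compound pinned 5 h post-seeding, plates held at 37 C, signal read repeatedly through 40 h.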

Where “and” joins values, the source holds several entries; their conditions need not be identical. Equal entries are not always repeated. Results filed as inconclusive are left out. Where a structure was tested more than once in an assay, its records may differ in their call. Calls of active or inactive are those of the source. Unless noted, the call rests on the fitted dose curve; in most records, active means well fitted curve in the direction sought with a large enough effect in the repeat runs; inconclusive means weak or mixed curves; inactive means no such curve, though single readings can be large; an effect the other way counts as inactive or inconclusive.
On the % scale 0 is the no-effect control and ±100 the full control effect.

Chain of Nuclear receptor subfamily 1 group I member 3 (Homo sapiens) (Q14994 whole entry, looked up): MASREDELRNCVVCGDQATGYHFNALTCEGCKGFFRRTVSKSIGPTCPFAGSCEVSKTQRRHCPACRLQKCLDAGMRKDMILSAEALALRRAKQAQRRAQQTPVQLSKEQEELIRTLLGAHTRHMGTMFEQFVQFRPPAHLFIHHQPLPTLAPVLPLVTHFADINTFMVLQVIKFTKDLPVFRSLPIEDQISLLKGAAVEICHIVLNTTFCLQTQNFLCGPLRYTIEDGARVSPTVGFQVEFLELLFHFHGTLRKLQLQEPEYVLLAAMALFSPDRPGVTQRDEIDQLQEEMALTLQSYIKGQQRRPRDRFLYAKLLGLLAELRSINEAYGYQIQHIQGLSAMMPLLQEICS

Consider `CC(C)(CO)COC(=O)C(C)(C)CO`, for which the Potency result in test [1], in [2], in [3], in test [4], in test [5] and in test [6] was “inactive” in each case. Also, the Potency result in test [7], in test [8], in [9], in test [10], in test [11] and in [13] was “inactive” in each case. Besides, the Potency entry in test [14], in [16] and in [17] was “inactive” throughout. Further, in [12], the call was inactive. The activity change, positive = activation in test [15] (at 92.4 µM (top of the series)) is 2.22% (inactive) and 0.644% (inactive).
`CCC(C)C=O` (stereo not drawn): the Potency entry in test [1], in [2], in test [3], in test [18], in test [5] and in test [6] was “inactive” throughout. In addition, the Potency result in test [10], in [11], in [16] and in test [19] was “inactive” in each case. For the same compound, the Potency was 4.32 µM (active) and inactive in test [9]; “inactive and 3.47 µM (active)” in test [17].
As to `COC(=O)c1ccccc1O`, the Potency result in test [1], in test [3], in test [18], in test [6], in [7] and in test [9] was “inactive” each time. Moreover, the Potency result in test [10], in [11], in [13], in test [14], in test [16] and in [17] was “inactive” in each case. In test [19], the Potency result is “inactive”. Also, the Potency was 63.5 µM (active) and inactive in [2]; 21.7 µM (active) and inactive in test [8]. In test [15] (at 92.4 µM (top of the series)), the activity change, positive = activation is 19.3% (active) and 7.16% (inactive).
Consider `NCCNCCNCCNCCN`, for which the Potency entry in [1], in test [2], in [3], in test [4], in [5] and in test [6] was “inactive” each time. Besides, the Potency result in test [7], in [8], in test [9], in [10], in test [11] and in test [14] was “inactive” throughout. The Potency entry in [16], in test [17] and in [19] was “inactive” each time. For the same compound, the outcome in test [12] was inactive. Besides, the activity change, positive = activation is 3.41% (inactive) in test [15] (at 8.39 µM (top of the series)) and 2.98% (inactive) in test [15] (at 92.4 µM (top of the series)).
Turning to `C=C(C)C(=O)OCCCCCC`, the Potency entry in test [1], in test [2], in test [3], in [18], in test [6] and in [9] was “inactive” throughout. Further, the Potency result in test [10], in test [11], in [13], in test [16] and in test [17] was “inactive” throughout.
On to `CN(C)c1ccc(C(=N)c2ccc(N(C)C)cc2)cc1`, for which the Potency in test [1] is 24 µM (active) and 20.9 µM (active); in test [2], 55.7 µM (active) and inactive; in test [3] it was 24 µM (active) and 23.4 µM (active); in test [4] it was 52.4 µM (active); in [6], 30.3 µM (active) and 20.9 µM (active); in test [17] it was 3.05 µM (active) and 2.97 µM (active). For the same compound, the Potency entry in test [5], in test [10] and in test [19] was “inactive” in each case. The outcome in test [12] was inactive.
Turning to `Nc1cc(-c2ccncc2)c[nH]c1=O`, the Potency entry in test [1], in [2], in test [3], in test [18], in test [6] and in [7] was “inactive” throughout. The Potency entry in test [8], in test [9], in test [10], in [11], in test [13] and in test [14] was “inactive” in each case. Moreover, the Potency result in test [16], in [17] and in [19] was “inactive” throughout. The activity change, positive = activation in [15] (at 42.5 µM (top of the series)) was -5.23% (inactive); in test [15] (at 92.4 µM (top of the series)), -0.579% (inactive).
As to `CCCCCCOC(C)=O`, the Potency entry in test [1], in test [2], in [3], in [4], in test [5] and in [6] was “inactive” in each case. In addition, the Potency result in test [7], in [8], in test [9], in test [11], in test [13] and in test [14] was “inactive” in each case. The Potency result in [16], in test [17] and in [19] was “inactive” in each case. Further, the Potency entry in test [10] was “inactive and 27.5 µM (active)”. Further, in test [15] (at 92.4 µM (top of the series)), the activity change, positive = activation is 8.85% (inactive) and -7.41% (inactive).
